What all share (experiment): PBM; 200 nM protein, PBS
Conditions in all cases: dsDNA, one strand shown

Assay [1] addresses NKX2-5 (Homo sapiens, UniProt P52952 125-210, R139K).
Assay [2] deals with T1, NKX2-4 (Homo sapiens, UniProt Q9H2Z4 175-261, P217L).
T1 sequence: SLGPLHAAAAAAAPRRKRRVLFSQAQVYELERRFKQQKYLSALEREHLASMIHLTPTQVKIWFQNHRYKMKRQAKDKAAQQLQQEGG

Assay [3] deals with T2, NKX2-4 (Homo sapiens, UniProt Q9H2Z4 175-261, T231S).
T2 sequence: T1 sequence with L43P, T57S

The target of assay [4] is T3, NKX2-4 (Homo sapiens, UniProt Q9H2Z4 175-261).
T3 sequence: T1 sequence with L43P

Assay [5] concerns the target T4, NKX2-6 (Homo sapiens, UniProt A6NCS4 118-204, R150C).
T4 sequence: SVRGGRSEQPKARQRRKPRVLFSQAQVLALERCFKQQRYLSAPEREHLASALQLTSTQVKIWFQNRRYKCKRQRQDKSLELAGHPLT

Assay [6] has as its target T5, NKX2-6 (Homo sapiens, UniProt A6NCS4 118-204).
T5 sequence: T4 sequence with C33R

Assay [7] concerns the target T6, NKX2-4 (Homo sapiens, UniProt Q9H2Z4 175-261, R246Q).
T6 sequence: T1 sequence with L43P, R72Q

Assay [8] addresses T7, NKX2-6 (Homo sapiens, UniProt A6NCS4 118-204, F151L).
T7 sequence: T4 sequence with C33R, F34L

For assay [9], the target named is NKX3-2 (Homo sapiens, UniProt P78367 192-278, P234S).
In assay [10] the target is NKX2-5 (Homo sapiens, UniProt P52952 125-210).
Assay [11] concerns the target NKX3-2 (Homo sapiens, UniProt P78367 192-278).
Assay [12] concerns the target ALX1 (Homo sapiens, UniProt Q15699 118-204, L144V).
Assay [13] has as its target ALX1 (Homo sapiens, UniProt Q15699 118-204, L144R).
In assay [14] the target is ALX1 (Homo sapiens, UniProt Q15699 118-204).
The target in assay [15] is T8, VENTX (Homo sapiens, UniProt O95231 78-163, R121Q).
T8 sequence: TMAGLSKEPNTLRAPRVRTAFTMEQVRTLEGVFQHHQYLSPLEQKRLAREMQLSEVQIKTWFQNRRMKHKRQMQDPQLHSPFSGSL

For assay [16], the target named is T9, VENTX (Homo sapiens, UniProt O95231 78-163, Y115F).
T9 sequence: T8 sequence with Y38F, Q44R

Assay [17] concerns the target HOXB4 (Homo sapiens, UniProt P17483 148-234).
Assay [18] concerns the target HOXB4 (Homo sapiens, UniProt P17483 148-234, V174I).

Residue numbers refer to the chain shown, from its start.

NKX3-2 (Homo sapiens, UniProt P78367 192-278), sequence (P78367 192-278): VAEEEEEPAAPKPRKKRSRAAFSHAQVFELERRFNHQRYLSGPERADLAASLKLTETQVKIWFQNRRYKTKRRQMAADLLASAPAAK
NKX2-5 (Homo sapiens, UniProt P52952 125-210), sequence (P52952 125-210): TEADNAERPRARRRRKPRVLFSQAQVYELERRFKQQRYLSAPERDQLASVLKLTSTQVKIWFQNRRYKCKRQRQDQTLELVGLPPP
NKX3-2 (Homo sapiens, UniProt P78367 192-278, P234S), sequence (P78367 192-278 P234S): as the sequence (P78367 192-278) above, with P43S counted along it
NKX2-5 (Homo sapiens, UniProt P52952 125-210, R139K), sequence (P52952 125-210 R139K): as the sequence (P52952 125-210) above, with R15K counted along it
ALX1 (Homo sapiens, UniProt Q15699 118-204, L144V), sequence (Q15699 118-204 L144V): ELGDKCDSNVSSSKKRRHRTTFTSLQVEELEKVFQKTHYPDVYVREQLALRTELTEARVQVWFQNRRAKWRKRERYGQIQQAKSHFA
HOXB4 (Homo sapiens, UniProt P17483 148-234), sequence (P17483 148-234): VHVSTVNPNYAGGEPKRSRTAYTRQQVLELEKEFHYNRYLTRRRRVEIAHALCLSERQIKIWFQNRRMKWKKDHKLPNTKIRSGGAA
ALX1 (Homo sapiens, UniProt Q15699 118-204, L144R), sequence (Q15699 118-204 L144R): as the sequence (Q15699 118-204 L144V) above, with V27R counted along it
ALX1 (Homo sapiens, UniProt Q15699 118-204), sequence (Q15699 118-204): as the sequence (Q15699 118-204 L144V) above, with V27L counted along it
HOXB4 (Homo sapiens, UniProt P17483 148-234, V174I), sequence (P17483 148-234 V174I): as the sequence (P17483 148-234) above, with V27I counted along it

As to GTACTTAA, the binding signal was 13.1 upbm affinity estimate (log intensity, higher = more binding, comparable within an allelic series) with NKX2-5 [1]; 12.8 upbm affinity estimate (log intensity, higher = more binding, comparable within an allelic series) with NKX2-4 [2]; 13.2 upbm affinity estimate (log intensity, higher = more binding, comparable within an allelic series) with NKX2-4 [3]; 12.6 upbm affinity estimate (log intensity, higher = more binding, comparable within an allelic series) with NKX2-4 [4]; 12 upbm affinity estimate (log intensity, higher = more binding, comparable within an allelic series) with NKX2-6 [5]; 13.9 upbm affinity estimate (log intensity, higher = more binding, comparable within an allelic series) with NKX2-6 [6]. The binding signal in the assay with NKX2-4 [7] is 13.3 upbm affinity estimate (log intensity, higher = more binding, comparable within an allelic series); in the assay with NKX2-6 [8], 11.2 upbm affinity estimate (log intensity, higher = more binding, comparable within an allelic series); with NKX3-2 [9], 12.7 upbm affinity estimate (log intensity, higher = more binding, comparable within an allelic series); in the assay with NKX2-5 [10], 12.9 upbm affinity estimate (log intensity, higher = more binding, comparable within an allelic series); in the assay with NKX3-2 [11], 12.8 upbm affinity estimate (log intensity, higher = more binding, comparable within an allelic series).
As to CCACTTTA, the binding signal is 12.7 upbm affinity estimate (log intensity, higher = more binding, comparable within an allelic series) in the assay with NKX2-5 [1]; 12.6 upbm affinity estimate (log intensity, higher = more binding, comparable within an allelic series) in the assay with NKX2-4 [2]; 13 upbm affinity estimate (log intensity, higher = more binding, comparable within an allelic series) with NKX2-4 [3]; 12.5 upbm affinity estimate (log intensity, higher = more binding, comparable within an allelic series) in the assay with NKX2-4 [4]; 12 upbm affinity estimate (log intensity, higher = more binding, comparable within an allelic series) with NKX2-6 [5]; 8.4 upbm affinity estimate (log intensity, higher = more binding, comparable within an allelic series) in the assay with ALX1 [12]. Further, the binding signal in the assay with NKX2-6 [6] was 13.5 upbm affinity estimate (log intensity, higher = more binding, comparable within an allelic series); in the assay with ALX1 [13] it was 8.44 upbm affinity estimate (log intensity, higher = more binding, comparable within an allelic series); with NKX2-4 [7], 13.1 upbm affinity estimate (log intensity, higher = more binding, comparable within an allelic series); with NKX2-6 [8], 10.8 upbm affinity estimate (log intensity, higher = more binding, comparable within an allelic series); in the assay with NKX3-2 [9] it was 13 upbm affinity estimate (log intensity, higher = more binding, comparable within an allelic series); in the assay with ALX1 [14] it was 8.77 upbm affinity estimate (log intensity, higher = more binding, comparable within an allelic series). Further, the binding signal in the assay with NKX2-5 [10] was 12.7 upbm affinity estimate (log intensity, higher = more binding, comparable within an allelic series); in the assay with NKX3-2 [11], 13.1 upbm affinity estimate (log intensity, higher = more binding, comparable within an allelic series).
Consider AATTAGCT, for which the binding signal with NKX2-5 [1] was 10.5 upbm affinity estimate (log intensity, higher = more binding, comparable within an allelic series); in the assay with VENTX [15], 11.7 upbm affinity estimate (log intensity, higher = more binding, comparable within an allelic series); with VENTX [16], 11.4 upbm affinity estimate (log intensity, higher = more binding, comparable within an allelic series); with ALX1 [12] it was 11.5 upbm affinity estimate (log intensity, higher = more binding, comparable within an allelic series); with ALX1 [13], 11.1 upbm affinity estimate (log intensity, higher = more binding, comparable within an allelic series); in the assay with ALX1 [14], 12.1 upbm affinity estimate (log intensity, higher = more binding, comparable within an allelic series). In addition, the binding signal with NKX2-5 [10] was 10.6 upbm affinity estimate (log intensity, higher = more binding, comparable within an allelic series).
CGGTCCAA: the binding signal in the assay with NKX2-5 [1] was 8.45 upbm affinity estimate (log intensity, higher = more binding, comparable within an allelic series); with NKX2-5 [10], 8.42 upbm affinity estimate (log intensity, higher = more binding, comparable within an allelic series).
CCAGGCCG: the binding signal with NKX2-5 [1] is 8.83 upbm affinity estimate (log intensity, higher = more binding, comparable within an allelic series); with NKX2-4 [2], 9.57 upbm affinity estimate (log intensity, higher = more binding, comparable within an allelic series); in the assay with NKX2-4 [3], 9.57 upbm affinity estimate (log intensity, higher = more binding, comparable within an allelic series); in the assay with NKX2-4 [4], 9.56 upbm affinity estimate (log intensity, higher = more binding, comparable within an allelic series); with NKX2-4 [7] it was 9.57 upbm affinity estimate (log intensity, higher = more binding, comparable within an allelic series); with NKX2-5 [10], 8.78 upbm affinity estimate (log intensity, higher = more binding, comparable within an allelic series).
Regarding CGCCCGAG, the binding signal in the assay with NKX2-5 [1] was 8.73 upbm affinity estimate (log intensity, higher = more binding, comparable within an allelic series); in the assay with HOXB4 [17] it was 7.76 upbm affinity estimate (log intensity, higher = more binding, comparable within an allelic series); in the assay with HOXB4 [18], 7.79 upbm affinity estimate (log intensity, higher = more binding, comparable within an allelic series); with NKX2-5 [10], 8.76 upbm affinity estimate (log intensity, higher = more binding, comparable within an allelic series).
Take ACGCGCAG: the binding signal with NKX2-5 [1] is 8.62 upbm affinity estimate (log intensity, higher = more binding, comparable within an allelic series); with NKX2-6 [5], 9.46 upbm affinity estimate (log intensity, higher = more binding, comparable within an allelic series); with NKX2-5 [10] it was 8.69 upbm affinity estimate (log intensity, higher = more binding, comparable within an allelic series).
Turning to CCGCGTCG, the binding signal with NKX2-5 [1] was 9.03 upbm affinity estimate (log intensity, higher = more binding, comparable within an allelic series); with HOXB4 [17], 7.75 upbm affinity estimate (log intensity, higher = more binding, comparable within an allelic series); with HOXB4 [18], 7.36 upbm affinity estimate (log intensity, higher = more binding, comparable within an allelic series); in the assay with NKX2-5 [10] it was 8.95 upbm affinity estimate (log intensity, higher = more binding, comparable within an allelic series).
GCCACTTA: the binding signal was 13.3 upbm affinity estimate (log intensity, higher = more binding, comparable within an allelic series) with NKX2-5 [1]; 12.7 upbm affinity estimate (log intensity, higher = more binding, comparable within an allelic series) with NKX2-4 [2]; 13 upbm affinity estimate (log intensity, higher = more binding, comparable within an allelic series) in the assay with NKX2-4 [3]; 12.5 upbm affinity estimate (log intensity, higher = more binding, comparable within an allelic series) with NKX2-4 [4]; 12.2 upbm affinity estimate (log intensity, higher = more binding, comparable within an allelic series) with NKX2-6 [5]; 14 upbm affinity estimate (log intensity, higher = more binding, comparable within an allelic series) with NKX2-6 [6]. For the same sequence, the binding signal with NKX2-4 [7] was 13.2 upbm affinity estimate (log intensity, higher = more binding, comparable within an allelic series); with NKX2-6 [8] it was 11.2 upbm affinity estimate (log intensity, higher = more binding, comparable within an allelic series); with NKX3-2 [9], 13.3 upbm affinity estimate (log intensity, higher = more binding, comparable within an allelic series); with NKX2-5 [10], 13.1 upbm affinity estimate (log intensity, higher = more binding, comparable within an allelic series); with NKX3-2 [11] it was 13.4 upbm affinity estimate (log intensity, higher = more binding, comparable within an allelic series).

For the origin of these results see PMC11006913.
